The results in this text go back to PubChem BioAssay (NCI).

SMILES strings stand for the structures. The panel holds about 83,000 compounds, 20% with a hit somewhere; the sample as a whole holds those more often.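 Compound tested at a single concentration for 48 hours in 96-well plates; a percent growth value below 10 was scored as active.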 A number with no mark means an inactive call. Active and inactive are the calls of the source.

Experiment in all cases: NCI-60 one-dose screen, 48 h (100 = growth as untreated, 0 = no growth, -100 = all killed)
What all share (conditions): 10 µM unless noted

In assay [1] the test system is HCT-15 colon.
Assay [2] has as its system HT29 colon.
The subject of assay [3] is SNB-75 CNS.
Assay [4] concerns SNB-19 CNS.
Assay [5] relates to U251 CNS.
Assay [6] relates to PC-3 prostate.
The subject of assay [7] is SK-MEL-5 melanoma.
Assay [8] concerns UACC-62 melanoma.
The subject of assay [9] is LOX IMVI melanoma.
The test system of assay [10] is SK-MEL-28 melanoma.
Assay [11] has as its system SK-MEL-2 melanoma.
Assay [12] relates to SN12C renal.
Assay [13] deals with UO-31 renal.
Assay [14] has as its system TK-10 renal.
The subject of assay [15] is ACHN renal.
Assay [16] relates to CAKI-1 renal.
Assay [17] concerns A498 renal.
Assay [18] concerns CCRF-CEM leukemia.
For assay [19], the system named is MOLT-4 leukemia.
In assay [20] the test system is EKVX NSCLC.

`CN(C)c1ccc([C@@H](C(=O)Nc2cccc([N+](=O)[O-])c2)N(C(=O)c2cc3ccccc3[nH]2)c2cccc([N+](=O)[O-])c2)cc1`: the growth is 103% in [1]; 101% in assay [2]; 78.2% in [3]; 97.8% in [4]; 88.8% in assay [5]; 82.7% in [6]. In addition, the growth in [7] is 97.7%; in assay [8], 86.7%; in assay [9], 88%; in assay [10], 112%; in assay [11], 113%; in [12], 97.8%. Further, the growth is 67.6% in [13]; 117% in [14]; 93.3% in [15]; 92.5% in [16]; 70.5% in [17]; 96.1% in assay [18]. Besides, in [19], the growth was 92%.

As to `C=C(C)[C@@H]1CC[C@]2(C(=O)N3CCN(C)CC3)CC[C@]3(C)[C@H](CC[C@@H]4[C@@](C)(CCC(=O)O)[C@H](C(=C)C)CC[C@]43C)[C@@H]12`, the growth in assay [1] is 82.5%; in assay [2], 78%; in [3], 76%; in [4] it was 93.6%; in assay [5] it was 79.7%; in assay [6] it was 55.4%. Further, the growth is 82.7% in [7]; 71.3% in [8]; 92.5% in [9]; 99% in assay [10]; 92.2% in [11]; 85.9% in assay [12]. The growth in assay [13] is 50.5%; in [14], 94.3%; in assay [15], 82.8%; in [16] it was 63.1%; in [17], 53%; in assay [19], 61.2%.

As for `CCCOC(=O)Nc1nc2ccc(SCC)cc2s1`, the growth in assay [1] was 54.3%; in assay [2], 31.3%; in assay [3] it was 90.5%; in assay [4], 84.5%; in assay [5] it was 85%; in assay [6], 80.8%. In addition, the growth is 83.6% in assay [7]; 61.2% in assay [8]; 71.1% in [9]; 85.9% in assay [10]; 76.2% in [11]; 89.6% in assay [12]. Also, the growth in assay [13] was 90.7%; in [14], 84.9%; in assay [15] it was 107%; in [16] it was 79.8%; in assay [17], 70.7%; in assay [18], 72.1%. Besides, the growth in assay [19] is 72.9%.

`Cc1ccc(-c2nc(SCC(=O)N3CCN(c4cc5c(cc4F)c(=O)c(C(=O)O)cn5C4CC4)CC3)nc(Cl)c2C#N)cc1`: the growth in assay [1] is 99.8%; in assay [2], 103%; in [3], 103%; in assay [4], 94.7%; in [5], 106%; in assay [6] it was 99.5%. Moreover, the growth is 101% in assay [7]; 94.7% in assay [8]; 97.2% in assay [9]; 106% in assay [10]; 97.8% in assay [11]; 96.3% in assay [12]. The growth in [13] was 82.1%; in assay [14], 104%; in assay [15], 106%; in assay [16], 94.7%; in assay [17], 103%; in [18] it was 106%. Further, in [19], the growth is 105%.

With `COc1ccc(Oc2ccc(/C=C/C(=O)c3cc4ccccc4oc3=O)cc2)cc1`, the growth in assay [1] is 80.5%; in assay [2], 108%; in [3] it was 50.2%; in assay [4], 91.7%; in assay [5] it was 87%; in [6] it was 75.3%. For the same compound, the growth was 92.7% in [7]; 76.7% in [8]; 70.7% in [9]; 98.6% in [10]; 102% in [11]; 94.5% in assay [20]. For the same compound, the growth in assay [13] is 48%; in assay [14] it was 147%; in assay [15], 91.3%; in [16], 74.8%; in assay [17] it was 121%; in assay [19], 57.9%.

Regarding `NS(=O)(=O)c1ccc(C(=O)N=Nc2c(O)[nH]c3ccc(Cl)cc23)cc1`, the growth in assay [1] was 99.4%; in assay [2] it was 99.7%; in assay [3], 89%; in [4], 91.3%; in assay [5], 99.7%; in assay [6], 97.4%. For the same compound, the growth in [7] was 103%; in assay [8], 105%; in assay [9], 102%; in assay [10], 114%; in [11], 105%; in assay [12], 94.9%. In addition, the growth in [13] was 83.8%; in assay [14], 115%; in [15], 107%; in [16], 92.6%; in assay [17], 75.3%; in [18] it was 99.7%. Further, the growth in [19] was 107%.

Regarding `O=C(O)c1cn(C2CC2)c2cc(N3CCN(C(=O)N4CCOCC4)CC3)c(F)cc2c1=O`, the growth in assay [1] is 103%; in assay [2] it was 102%; in [3], 98.1%; in assay [4] it was 105%; in assay [5], 103%; in assay [6], 91.9%. The growth in assay [7] is 99.4%; in assay [8] it was 97.3%; in [9], 87.1%; in [10] it was 104%; in assay [11], 103%; in [12], 101%. In addition, the growth in assay [13] is 79.6%; in assay [14], 93.2%; in [15] it was 100%; in assay [16], 96.5%; in assay [17] it was 117%; in assay [18], 108%. In assay [19], the growth was 117%.

On to `Cc1ccc(C)c2c1sc1nc(N3CCOCC3)c(C#N)c(=O)n12`, for which the growth in [1] was 102%; in [2] it was 97.2%; in assay [3] it was 53.2%; in assay [4] it was 96.3%; in [5], 58.9%; in [6], 18.5%. In addition, the growth was 88.5% in [7]; 90.2% in [8]; 67% in [9]; 103% in [10]; 110% in [11]; 104% in assay [12]. In addition, the growth in assay [13] was 74.9%; in assay [14], 154%; in [15], 105%; in assay [16] it was 105%; in assay [17], 75.7%; in assay [18], 83.1%. For the same compound, the growth in [19] was 110%.

Regarding `CC1SC(c2ccccc2O)N(NC(=O)CCC(=O)c2nc3ncccc3[nH]2)C1=O` (configuration not stated), the growth in assay [1] is 103%; in assay [2] it was 105%; in assay [3] it was 83.8%; in assay [4], 101%; in assay [5], 97.3%; in [6], 92.3%. The growth was 95.1% in [7]; 99.4% in [8]; 84.8% in assay [9]; 113% in assay [10]; 95.8% in assay [11]; 85.7% in assay [20]. The growth in assay [13] is 66.9%; in assay [14], 103%; in assay [15] it was 97.4%; in assay [16], 80.3%; in assay [17] it was 90.6%; in assay [18], 116%. In assay [19], the growth was 123%.

On to `C=CCn1cc(-c2nc3ccccc3s2)c2cc(-c3ccc4c5c(cccc35)C(=O)N(CCO)C4=O)ccc21`, for which the growth was 94.3% in assay [1]; 98.2% in assay [2]; 98.9% in assay [3]; 93.1% in assay [4]; 97.2% in assay [5]; 83.7% in [6]. In addition, the growth in [7] was 96.1%; in assay [8], 94.9%; in assay [9], 95.4%; in [10], 110%; in assay [11] it was 105%; in [20] it was 81.3%. The growth in [13] was 62.7%; in assay [14], 138%; in [15] it was 94.5%; in [16], 75.2%; in assay [17], 113%; in assay [18], 104%. For the same compound, the growth in [19] was 91.3%.

Regarding `c1ccc(Cn2cc3c(c2-c2ccccc2)CCc2cnoc2-3)cc1`, the growth in assay [1] is 48.6%; in assay [2], 30.1%; in assay [3], 4.38% (active); in [4], 70.6%; in assay [5], 55.5%; in assay [6], 82.5%. For the same compound, the growth in assay [7] is 78.8%; in assay [8], 43.1%; in assay [9], 66.1%; in [10], 59.5%; in assay [11], 93.4%; in assay [12], 101%. The growth in [13] is 80.1%; in [14], 101%; in [15], 101%; in assay [16], 84.1%; in [17] it was 54%; in assay [18], 48.3%. In [19], the growth is 58.5%.

As for `COC(=O)c1sccc1-c1cc(O)c(C(=O)Nc2ccccc2)s1`, the growth in assay [1] was 97.7%; in [2], 90%; in assay [3], 72%; in assay [4] it was 107%; in [5], 101%; in [6], 90.4%. In addition, the growth in assay [7] was 102%; in assay [8], 91.2%; in assay [9] it was 96.6%; in assay [10], 110%; in assay [11], 104%; in assay [12] it was 105%. The growth in [13] was 69.9%; in assay [14], 121%; in assay [15], 94%; in [16], 86.4%; in assay [17], 115%; in [18], 101%. Further, the growth in [19] is 96.9%.

Consider `CCOc1ccc(/C=C/C(=O)c2cccc(OCCCOc3cccc(C(=O)/C=C/c4ccc(OCC)cc4)c3)c2)cc1`, for which the growth in assay [1] is 75.9%; in assay [2], 94.2%; in assay [3] it was 83.9%; in assay [4], 92.1%; in assay [5], 103%; in assay [6], 75.2%. For the same compound, the growth in assay [7] was 75.2%; in assay [8], 57.9%; in assay [9], 83.5%; in assay [10], 87.1%; in assay [11], 106%; in [20], 76.9%. In addition, the growth is 73.4% in assay [13]; 79.4% in assay [15]; 78% in [16]; 73.4% in assay [17]; 67.9% in [18]; 73.5% in assay [19].

With `CCOC(=O)c1c(NC(=O)c2ccccc2)sc2c3c(ccc12)OCN(C)C3`, the growth is -48.4% (active) in assay [1]; -20.3% (active) in [2]; 79.3% in assay [3]; 8.15% (active) in assay [4]; -13% (active) in [5]; 21.7% in [6]. The growth in [7] was -40.3% (active); in [8] it was -71.2% (active); in [9], -90.8% (active); in assay [10] it was -92.2% (active); in assay [11], -34.4% (active); in assay [20] it was 26.3%. In addition, the growth in assay [13] is -75.6% (active); in assay [14] it was 68.5%; in assay [15], -68.7% (active); in assay [16], -42% (active); in assay [17], 46.5%; in assay [18], -0.327% (active). The growth in assay [19] is -33% (active).

Turning to `Cc1ccc(-c2csc(NC(=O)CSc3nc(N)cc(N)n3)n2)cc1`, the growth in assay [1] was 75.2%; in assay [2], 87.8%; in [3], 81.1%; in assay [4], 64.2%; in assay [5], 78.1%; in assay [6] it was 70.5%. In addition, the growth in assay [7] was 2.45% (active); in assay [8], 55.1%; in [9], 60.2%; in assay [10] it was 88.7%; in [11], 51.6%; in [12], 82.9%. Further, the growth in assay [13] is 64.1%; in [14], 78.9%; in assay [15] it was 65.8%; in [16], 79%; in [17], 66.3%; in assay [18], 50%. In addition, the growth in assay [19] is 44.4%.
